The text below walks through data of PubChem BioAssay (Tox21).

Unmarked numbers belong to inactive results. Inconclusive results are not listed. The source made the active and inactive calls. Calls come from the whole dose curve; as a rule, active = well fitted curve in the direction sought with a large enough effect in the repeat runs; inconclusive = weak or mixed curves; inactive = no such curve, though single readings can be large; an effect the other way counts as inactive or inconclusive.

A short description of assay [1]: Human pregnane X receptor (PXR) small molecule agonists, qHTS cell viability counter screen (AID 1346977). Note: nearly all actives have a fitted effect of over 50% in size. Note: potency is the fitted concentration of half-maximal effect. The method in brief:
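In each well, the PXR reporter HepG2 line was checked for viability: CellTiter-Fluor reagent added 23hr post-dosing, fluorescence read after 1hr incubation at 37C.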

Assay [2] can be described thus: Caspase-3/7 induction in HepG2 cells by small molecules, qHTS assay (AID 1346978). Note: nearly all actives have a fitted effect of over 15% in size. Put shortly: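 Caspase-3/7 induction was measured by Caspase-Glo 3/7 luminescence (30 min, room temperature) after a 17 hr compound exposure of wild-type HepG2 cells seeded at 2,000 per well and pre-incubated 5 hr.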
Assay [3] in a line: Caspase-3/7 induction in CHO-K1 cells by small molecules, qHTS cell viability counter screen (AID 1346979). Note: nearly all actives have a fitted effect of over 35% in size. Note: potency is the fitted concentration of half-maximal effect. The method in brief: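 Following a 5hr settling period, CHO-K1 cells at 1,500 per well received DMSO-dissolved compounds. Cell viability was quantified 16hr later by CellTiter-Fluor fluorescence, measured after 1hr with reagent at 37C.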
Assay [4] can be described thus: Caspase-3/7 induction in CHO-K1 cells by small molecules, qHTS assay (AID 1346980). Note: nearly all actives have a fitted effect of over 15% in size. The method in brief: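 Luminescent Caspase-Glo 3/7 read (30min, room temperature) quantified apoptosis induction. Cells were wild-type CHO-K1, treated with compound for 17hr at 37 C and 5% CO2.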
A short description of assay [5]: Caspase-3/7 induction in HepG2 cells by small molecules, qHTS cell viability counter screen (AID 1346981). Note: nearly all actives have a fitted effect of over 30% in size. Note: potency is the fitted concentration of half-maximal effect. The method in brief:
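Fluorescence read-out of live-cell protease activity (CellTiter-Fluor) after 1 hr with reagent. This was measured in the same wells as the caspase-3/7 luminescence, on HepG2 cells exposed to DMSO-dissolved compounds for 16 hr at 37 C.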

The target of assay [6] is Nuclear receptor subfamily 1 group I member 2 (Homo sapiens) (UniProt O75469). As to the kind of experiment: Human pregnane X receptor (PXR) small molecule agonists, qHTS assay (AID 1346982). Note: nearly all actives have a fitted effect of over 35% in size. Note: potency is the fitted concentration of half-maximal effect. The method in brief:
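HepG2 PXR-Luc reporter line, 5% charcoal-stripped FBS; 5 hr pre-incubation, compound (DMSO) 24 hr at 37 C/5% CO2; ONE-Glo 30 min RT; luminescence read-out.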

Assay [7] has as its target Cytochrome P450 2C19 (Homo sapiens) (UniProt P33261). Description: Cytochrome P450 Family 2 Subfamily C Member 19 (CYP2C19) small molecule antagonists: luciferase reporter qHTS assay (AID 1671197). Note: nearly all actives have a fitted effect of over 65% in size. Note: potency is the fitted concentration of half-maximal effect. Put shortly:
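First, compounds are pinned into enzyme-substrate mix and held 10 min at room temperature. Second, NADPH regeneration solution is added and plates incubate 1 h at 37C. Third, detection reagent is added and luminescence read after 20 min.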

Assay [8] concerns the target Cytochrome P450 1A2 (Homo sapiens) (UniProt P05177). Description: Cytochrome P450 Family 1 Subfamily A Member 2 (CYP1A2) small molecule antagonists: luciferase reporter qHTS assay (AID 1671199). Note: nearly all actives have a fitted effect of over 50% in size. Note: potency is the fitted concentration of half-maximal effect. Put shortly: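 Luminescence readout (relative luminescence units) after luciferin detection reagent, 20 min RT. Preceded by 1 h room-temperature CYP1A2 reaction with NADPH regeneration solution following 10 min compound preincubation with enzyme and proluciferin substrate. Furafylline positive control.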

Assay [9] concerns the target Voltage-gated inwardly rectifying potassium channel KCNH2 (Homo sapiens) (UniProt Q12809). Description: Human Ether-a-go-go-Related Gene (hERG) channel small molecule antagonists: fluorescence cell-based qHTS assay (AID 1671200).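 Note: hERG-expressing U2OS cells given a thallium stimulus after FluxOR II dye loading; series mostly up to about 77 µM; nearly all actives have a fitted effect of over 50% in size.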 The method in brief: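 In this thallium-flux screen, overnight-cultured U2OS cells bearing the channel are dye-loaded in darkness for an hour, rested 10 min at room temperature, and then monitored kinetically at 480/540 nm for two minutes post-stimulus.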

The target of assay [10] is Cytochrome P450 2D6 (Homo sapiens) (UniProt P10635). As to the kind of experiment: Cytochrome P450 Family 2 Subfamily D Member 6 (CYP2D6) small molecule antagonists: luciferase reporter qHTS assay (AID 1671196). Note: nearly all actives have a fitted effect of over 50% in size. Note: potency is the fitted concentration of half-maximal effect. Put shortly:
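Luminogenic proluciferin substrate, CYP2D6 enzyme; 10 min RT preincubation with compound, NADPH regeneration system added, 1 h RT. Stop/detection reagent, 20 min RT, luminescence read (RLU). Signal proportional to CYP activity.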

Assay [11] deals with Cytochrome P450 2C9 (Homo sapiens) (UniProt P11712). As to the kind of experiment: Cytochrome P450 Family 2 Subfamily C Member 9 (CYP2C9) small molecule antagonists: luciferase reporter qHTS assay (AID 1671198). Note: nearly all actives have a fitted effect of over 50% in size. Note: potency is the fitted concentration of half-maximal effect. The method in brief:
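Enzyme-substrate mix preincubated with compound 10 min at room temperature; reaction started with NADPH regeneration solution, 1 h 37C. Luminescent luciferin product read after 20 min detection reagent.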

In assay [12] the target is Cytochrome P450 3A4 (Homo sapiens) (UniProt P08684). As to the kind of experiment: Cytochrome P450 Family 3 Subfamily A Member 4 (CYP3A4) small molecule antagonists: luciferase reporter qHTS assay (AID 1671201). Note: nearly all actives have a fitted effect of over 50% in size. Note: potency is the fitted concentration of half-maximal effect. Put shortly: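 CYP3A4 activity was followed with a P450-Glo proluciferin substrate. Test compounds in DMSO were preincubated 10 min; NADPH regeneration then ran 1 h, and light output was read 20 min after detection reagent.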

The target of assay [13] is Nuclear receptor subfamily 1 group I member 2 (Rattus norvegicus) (UniProt Q9R1A7). Description: Rat pregnane X receptor (rPXR) activation by small molecules, qHTS assay (AID 1346983). Note: nearly all actives have a fitted effect of over 20% in size. As to conditions: rPXR luciferase reporter cells, One-Glo luminescence, 24 h; max activation: active compounds read high. The method in brief:
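Luminescent readout (One-Glo luciferase, 30 min room temperature) followed 24 hr compound treatment at 37 C of rPXR cells plated 2,000 per well and preincubated 5hr; qHTS format with compounds delivered in DMSO.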
% is set by controls: 0 for no effect and ±100 for the full control effect.

Chain of Voltage-gated inwardly rectifying potassium channel KCNH2 (Homo sapiens) (Q12809 whole entry, looked up): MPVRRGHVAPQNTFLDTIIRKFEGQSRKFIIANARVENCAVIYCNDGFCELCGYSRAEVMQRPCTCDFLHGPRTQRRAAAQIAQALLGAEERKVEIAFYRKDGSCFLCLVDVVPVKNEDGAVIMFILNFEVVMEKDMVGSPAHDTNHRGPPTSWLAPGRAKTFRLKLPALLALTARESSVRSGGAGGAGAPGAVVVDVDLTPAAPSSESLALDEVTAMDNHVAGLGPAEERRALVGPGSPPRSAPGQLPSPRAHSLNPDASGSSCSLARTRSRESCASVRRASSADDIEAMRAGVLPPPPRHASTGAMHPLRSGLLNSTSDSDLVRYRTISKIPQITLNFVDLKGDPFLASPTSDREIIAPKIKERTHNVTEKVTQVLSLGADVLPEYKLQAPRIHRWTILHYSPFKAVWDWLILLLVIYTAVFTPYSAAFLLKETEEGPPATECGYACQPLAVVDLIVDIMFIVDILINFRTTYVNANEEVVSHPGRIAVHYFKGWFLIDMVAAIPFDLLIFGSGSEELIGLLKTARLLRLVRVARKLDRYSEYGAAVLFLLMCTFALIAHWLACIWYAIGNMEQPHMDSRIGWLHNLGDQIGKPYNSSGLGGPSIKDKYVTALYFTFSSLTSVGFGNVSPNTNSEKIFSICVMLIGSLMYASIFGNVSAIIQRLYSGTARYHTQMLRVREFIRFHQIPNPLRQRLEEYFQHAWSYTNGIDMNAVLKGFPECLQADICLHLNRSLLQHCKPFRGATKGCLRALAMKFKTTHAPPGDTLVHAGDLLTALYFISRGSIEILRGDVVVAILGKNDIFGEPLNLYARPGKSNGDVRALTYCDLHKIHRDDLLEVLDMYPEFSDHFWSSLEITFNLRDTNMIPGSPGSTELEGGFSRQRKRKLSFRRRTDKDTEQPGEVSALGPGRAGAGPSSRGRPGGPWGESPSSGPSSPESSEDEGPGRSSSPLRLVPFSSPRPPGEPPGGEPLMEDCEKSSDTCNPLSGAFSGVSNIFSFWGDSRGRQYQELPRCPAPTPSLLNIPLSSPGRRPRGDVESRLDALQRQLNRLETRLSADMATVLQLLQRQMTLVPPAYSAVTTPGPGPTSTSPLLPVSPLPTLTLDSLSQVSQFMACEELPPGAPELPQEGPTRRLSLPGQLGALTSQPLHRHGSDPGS
Chain of Cytochrome P450 2D6 (Homo sapiens) (P10635 whole entry, looked up): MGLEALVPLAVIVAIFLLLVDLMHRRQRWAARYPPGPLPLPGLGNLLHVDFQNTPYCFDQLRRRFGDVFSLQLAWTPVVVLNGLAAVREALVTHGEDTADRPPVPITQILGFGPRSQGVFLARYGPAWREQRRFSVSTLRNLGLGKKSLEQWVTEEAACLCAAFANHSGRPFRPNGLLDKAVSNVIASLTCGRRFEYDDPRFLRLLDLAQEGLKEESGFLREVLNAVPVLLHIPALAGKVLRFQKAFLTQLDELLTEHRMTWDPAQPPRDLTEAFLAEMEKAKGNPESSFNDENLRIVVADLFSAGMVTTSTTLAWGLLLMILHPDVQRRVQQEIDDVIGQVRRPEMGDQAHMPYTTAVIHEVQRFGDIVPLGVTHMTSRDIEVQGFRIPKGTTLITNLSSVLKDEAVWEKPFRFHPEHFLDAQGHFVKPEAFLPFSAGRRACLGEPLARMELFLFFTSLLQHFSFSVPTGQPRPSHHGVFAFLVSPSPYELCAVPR
Chain of Cytochrome P450 1A2 (Homo sapiens) (P05177 whole entry, looked up): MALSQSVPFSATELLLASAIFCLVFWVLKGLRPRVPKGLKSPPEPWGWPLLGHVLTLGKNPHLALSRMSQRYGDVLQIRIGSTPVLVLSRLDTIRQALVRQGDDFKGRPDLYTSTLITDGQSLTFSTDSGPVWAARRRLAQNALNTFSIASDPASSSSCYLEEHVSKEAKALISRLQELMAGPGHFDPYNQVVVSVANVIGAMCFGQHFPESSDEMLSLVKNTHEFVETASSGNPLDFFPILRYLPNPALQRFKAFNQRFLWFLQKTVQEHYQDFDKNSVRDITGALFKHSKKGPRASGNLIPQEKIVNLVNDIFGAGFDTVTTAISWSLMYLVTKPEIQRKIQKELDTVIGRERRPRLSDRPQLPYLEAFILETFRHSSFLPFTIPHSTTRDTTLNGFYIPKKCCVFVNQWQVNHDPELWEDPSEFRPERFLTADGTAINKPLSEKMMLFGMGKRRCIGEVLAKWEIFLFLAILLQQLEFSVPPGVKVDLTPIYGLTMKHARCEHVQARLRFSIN
Chain of Cytochrome P450 3A4 (Homo sapiens) (P08684 whole entry, looked up): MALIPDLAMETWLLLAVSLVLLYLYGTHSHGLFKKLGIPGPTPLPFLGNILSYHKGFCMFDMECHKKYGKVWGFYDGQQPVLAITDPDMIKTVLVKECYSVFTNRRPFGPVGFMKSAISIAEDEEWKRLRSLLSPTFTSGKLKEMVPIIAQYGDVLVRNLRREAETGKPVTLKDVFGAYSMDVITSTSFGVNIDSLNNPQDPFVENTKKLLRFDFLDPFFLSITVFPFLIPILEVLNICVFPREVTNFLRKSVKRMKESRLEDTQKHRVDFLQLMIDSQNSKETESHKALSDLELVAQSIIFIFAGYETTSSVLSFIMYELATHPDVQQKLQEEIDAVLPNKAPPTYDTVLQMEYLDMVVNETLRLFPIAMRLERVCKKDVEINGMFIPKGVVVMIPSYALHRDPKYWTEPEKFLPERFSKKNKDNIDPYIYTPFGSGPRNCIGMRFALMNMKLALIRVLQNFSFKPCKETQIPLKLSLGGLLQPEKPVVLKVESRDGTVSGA
Chain of Nuclear receptor subfamily 1 group I member 2 (Homo sapiens) (O75469 whole entry, looked up): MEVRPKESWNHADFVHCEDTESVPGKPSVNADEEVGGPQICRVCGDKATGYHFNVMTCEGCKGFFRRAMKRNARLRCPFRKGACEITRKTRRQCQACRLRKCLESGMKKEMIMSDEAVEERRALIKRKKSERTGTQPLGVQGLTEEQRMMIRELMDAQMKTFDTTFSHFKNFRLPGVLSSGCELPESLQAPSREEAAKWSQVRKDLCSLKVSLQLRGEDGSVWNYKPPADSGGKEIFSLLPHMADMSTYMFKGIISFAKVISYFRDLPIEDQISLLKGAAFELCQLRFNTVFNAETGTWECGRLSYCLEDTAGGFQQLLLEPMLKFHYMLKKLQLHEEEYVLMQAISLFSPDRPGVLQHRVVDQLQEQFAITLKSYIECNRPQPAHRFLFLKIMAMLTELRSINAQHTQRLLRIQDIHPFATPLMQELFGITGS
Chain of Cytochrome P450 2C9 (Homo sapiens) (P11712 whole entry, looked up): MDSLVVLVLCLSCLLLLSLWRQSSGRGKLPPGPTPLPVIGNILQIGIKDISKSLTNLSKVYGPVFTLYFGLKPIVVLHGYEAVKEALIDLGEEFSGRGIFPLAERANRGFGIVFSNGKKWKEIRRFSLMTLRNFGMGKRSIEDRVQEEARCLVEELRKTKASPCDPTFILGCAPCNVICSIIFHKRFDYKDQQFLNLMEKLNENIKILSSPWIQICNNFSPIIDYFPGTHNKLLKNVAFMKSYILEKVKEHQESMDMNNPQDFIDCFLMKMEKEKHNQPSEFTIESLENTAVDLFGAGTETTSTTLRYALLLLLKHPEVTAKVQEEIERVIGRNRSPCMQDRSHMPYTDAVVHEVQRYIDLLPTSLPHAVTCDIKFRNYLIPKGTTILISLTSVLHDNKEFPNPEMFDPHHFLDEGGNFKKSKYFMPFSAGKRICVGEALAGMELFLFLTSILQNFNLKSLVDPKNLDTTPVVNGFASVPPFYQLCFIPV
Chain of Cytochrome P450 2C19 (Homo sapiens) (P33261 whole entry, looked up): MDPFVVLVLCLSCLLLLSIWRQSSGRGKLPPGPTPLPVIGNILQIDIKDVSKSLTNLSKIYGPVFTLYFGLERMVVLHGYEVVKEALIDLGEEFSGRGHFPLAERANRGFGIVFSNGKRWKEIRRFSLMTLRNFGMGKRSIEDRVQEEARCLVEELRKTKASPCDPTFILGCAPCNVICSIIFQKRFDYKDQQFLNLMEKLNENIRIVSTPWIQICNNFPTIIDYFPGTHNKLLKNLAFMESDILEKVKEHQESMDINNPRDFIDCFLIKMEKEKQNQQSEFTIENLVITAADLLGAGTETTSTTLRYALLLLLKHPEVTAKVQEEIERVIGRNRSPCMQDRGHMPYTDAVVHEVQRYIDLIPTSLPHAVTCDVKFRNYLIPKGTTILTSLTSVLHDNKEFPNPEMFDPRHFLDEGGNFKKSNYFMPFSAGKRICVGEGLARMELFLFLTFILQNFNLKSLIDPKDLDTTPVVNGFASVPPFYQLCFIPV
Chain of Nuclear receptor subfamily 1 group I member 2 (Rattus norvegicus) (Q9R1A7 whole entry, looked up): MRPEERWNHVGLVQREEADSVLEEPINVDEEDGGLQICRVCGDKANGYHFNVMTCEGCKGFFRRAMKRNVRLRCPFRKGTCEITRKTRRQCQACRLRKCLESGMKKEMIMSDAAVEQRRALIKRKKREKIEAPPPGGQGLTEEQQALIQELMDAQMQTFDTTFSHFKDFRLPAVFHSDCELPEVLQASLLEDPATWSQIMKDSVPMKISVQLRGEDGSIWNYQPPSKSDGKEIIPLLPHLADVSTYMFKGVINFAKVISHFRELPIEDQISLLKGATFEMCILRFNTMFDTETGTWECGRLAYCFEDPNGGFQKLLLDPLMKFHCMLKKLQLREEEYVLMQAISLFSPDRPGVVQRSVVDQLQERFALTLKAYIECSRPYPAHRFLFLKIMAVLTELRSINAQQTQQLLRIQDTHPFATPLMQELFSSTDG

For `C(=C\c1ccccc1)/c1ccccc1`, the Potency result in assay [1], in assay [2], in assay [3], in assay [4], in assay [5] and in assay [6] was “inactive” in each case. The Potency result in assay [9] was “inactive”. The Potency in assay [7] was 44.4 µM (active); in assay [8], 4.99 µM (active).
Take `CCOC(=O)[C@H](CCc1ccccc1)N[C@@H](C)C(=O)N(CC(=O)O)C1Cc2ccccc2C1`: the Potency result in assay [1], in assay [2], in [3], in assay [4], in assay [5] and in assay [10] was “inactive” throughout. For the same compound, the Potency entry in assay [9] is “inactive”. Besides, the Potency in assay [6] is 11.9 µM (active); in assay [11], 15.5 µM (active).
For the compound `CC/C=C1/OC(=O)c2ccccc21`, the Potency result in [1], in [2], in [3], in [4], in [5] and in [6] was “inactive” each time. Also, the Potency result in assay [9] and in assay [12] was “inactive” each time. Also, the Potency in [8] was 5.51 µM (active).
For `Oc1cccc(Nc2ccccc2)c1`, the Potency result in assay [1], in assay [2], in assay [3], in assay [4] and in [5] was “inactive” each time. In addition, the Potency is 63.8 µM (active) in assay [6], 37.1 µM (active) in assay [10], 11.7 µM (active) in assay [8] and 29.5 µM (active) in assay [12].
Regarding `CCCCC(CC)CN` (stereo not given), the Potency entry in [1], in assay [2], in assay [3], in assay [4], in assay [5] and in assay [7] was “inactive” in each case. The Potency entry in assay [11], in assay [9] and in [12] was “inactive” each time. Further, the Potency in assay [10] is 36.2 µM (active).
`CCCCN(CCCC)C(C(N)=O)c1ccc(OC)cc1` (stereo not given): the Potency result in assay [1], in assay [2], in assay [3], in assay [4], in assay [5] and in assay [9] was “inactive” throughout. Moreover, the figures for the Potency in [6] and in assay [10] were 11.9 µM (active) and 0.977 µM (active), respectively.
As to `N#CCCN(CCO)CCO`, the Potency entry in [1], in assay [2], in assay [3], in assay [4], in assay [5] and in assay [6] was “inactive” throughout. Also, the Potency entry in assay [10], in assay [11], in [8], in assay [9] and in assay [12] was “inactive” throughout.
Turning to `CCCCN1CCCC1C(=O)Nc1c(C)cc(C)cc1C` (stereo not given), the Potency result in assay [1], in assay [2], in assay [3], in [4], in assay [5] and in [11] was “inactive” in each case. In addition, the Potency result in [8] and in assay [9] was “inactive” each time. Further, the max activation in assay [13] is 14.6%. Also, in assay [10], the Potency is 3.09 µM (active).
On to `O=[N+]([O-])c1ccc(O/N=C/c2cc(Br)c(O)c(Br)c2)c([N+](=O)[O-])c1`, for which the Potency in [1] is 30.5 µM (active); in assay [3] it was 15.3 µM (active); in [5], 27.2 µM (active); in assay [7], 79.3 µM (active); in assay [11], 9.98 µM (active). Moreover, the Potency result in assay [2], in assay [4], in assay [10], in [8], in assay [9] and in [12] was “inactive” each time.
Take `CCc1ccccc1`: the Potency result in assay [1], in assay [2], in assay [3], in [4], in assay [5] and in assay [6] was “inactive” throughout. The Potency result in assay [7], in assay [11], in [9] and in assay [12] was “inactive” in each case.
Consider `c1ccc2sc(SN(C3CCCCC3)C3CCCCC3)nc2c1`, for which the Potency entry in assay [1], in assay [2], in assay [3], in [4], in [5] and in [9] was “inactive” each time. Moreover, the figures for the Potency in assay [6], in assay [10] and in [7] were 17 µM (active), 1.25 µM (active) and 7.87 µM (active), respectively.
